Assay outcomes as filed in PubChem BioAssay.
Rows were chosen to be rich in hits. Some 6.5% of all compounds tested hit in one or more screens of this group.
HCMV antiviral: inhibitors of human cytomegalovirus. hit rate 4.5% among 410,000. activity change, negative = inhibition, % at 57.5 µM. HFF cells, HCMV-luciferase reporter, 72 h; stronger effect = lower value; in the data active means activity change below about -60%; inconclusive means no clear call, values can overlap the other calls; inactive means above about -39%
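After 16 h attachment at 37C, HFF cells received test compound and HCMV-luciferase (1 PFU/cell); reporter luminescence read 72 h later, data normalized against buffer-only and known inhibitor Salinomycin.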
FMDV inh: foot and mouth disease virus antiviral activity. FMDV antiviral cell-based qHTS. Potency, µM (series often up to 57.9 µM), actives largely listed as inhibitors. hit rate 1.2% among 410,000; calls by dose curve; tested in HEK293T cells; further: read-out not given here; nearly all actives have a fitted effect of over 45% in size
Lassa entry inh: Lassa virus entry inhibition; Lassa virus pseudotype entry inhibition, cell reporter; Potency, µM (series often up to 37.9 µM), most hits filed as inhibitors; hit rate 1.2% among 300,000; AID 540256; calls by dose curve; tested in HEK293 cells; further: nearly all actives have a fitted effect of over 50% in size
VACV mCherry inh: vaccinia inhibition (mCherry reporter); Vaccinia virus mCherry reporter infection, fluorescence; Potency, µM (series often up to 36.5 µM), hits mostly inhibitors; hit rate 0.63% among 310,000; AID 720579; calls by dose curve; tested in A549 cells; further: nearly all actives have a fitted effect of over 35% in size
Marburg entry inh: blocks Marburg virus binding to or entry into cells. Marburg virus pseudotyped entry inhibition, cell reporter. Potency, µM (series often up to 37.8 µM), actives largely listed as inhibitors. hit rate 1.8% among 300,000. AID 540276; calls by dose curve; tested in HEK293 cells
Vaccinia Venus: vaccinia inhibition (Venus reporter) | Potency, µM (top dose mostly 36.5 µM), most hits filed as inhibitors | hit rate 0.46% among 330,000 | Vaccinia virus Venus reporter expression, fluorescence; calls by dose curve; tested in A549 cells; further: nearly all actives have a fitted effect of over 30% in size
Numbers stand for hits; n = inactive; u = inconclusive; x = not tested or not shown; + = active, no number; ! = not confirmed by another sample; [ ] = remark or other dose.

SMILES | HCMV antiviral | FMDV inh | Lassa entry inh | VACV mCherry inh | Marburg entry inh | Vaccinia Venus
CN(C)c1ccc(/C=C/c2ccc3ccccc3[n+]2C)cc1 | -99 | u | u | n | u | n
c1ccc(-c2ccc3c(c2)c2c4n3CCN=C4CCC2)cc1 | n | n | n | x | 25.9µM | x
COc1ccc(Nc2ncc(C(=O)N3CCN(c4ccc(F)cc4)CC3)c3ccccc23)cc1 | -105.0! | u | u | n | u | n
COc1ccc2cc(CN(Cc3ccco3)Cc3nnnn3C3CCCCC3)c(=O)[nH]c2c1 | -84 | n | u | n | u | n
Cc1ccc(/C=N/NC(=O)Cc2cccs2)o1 | -74 | n | n | n | n | n
C=CCOc1ccc(/C(O)=C2\C(=O)C(=O)N(CCN(C)C)[C@@H]2c2cccs2)cc1 | x | x | x | x | n | x
Cc1ccc(C)c(C(=O)CSc2nc3ccccc3c(=O)[nH]2)c1 | -66 | n | n | n | n | n
Cc1ccc2c(CNCc3ccc(C)o3)c(C(=O)O)n(Cc3ccc(F)cc3)c2c1 | n | n | n | n | x | n
COc1ccc(CCNc2ncnc3c2c(-c2ccccc2)cn3-c2cccc(Cl)c2)cc1OC | n | 25µM | u | n | x | n
COc1ccccc1-c1cc(C(F)(F)F)nc(S(=O)(=O)CCCC(=O)N2CCCCC2C)n1 (stereo unspecified) | n | 7.94µM | u | n | u | n
Cc1ccc(NC(=O)c2cc(C)nc3ccccc23)cc1 | n | n | x | x | x | x
Cc1ccc(-c2csc3ncnc(N4CCN(c5ccccc5O)CC4)c23)cc1 | n | n | u | u | u | n
Cc1oc2c(c1C(=O)N1CCC(C)CC1)C(=O)c1ccccc1C2=O | u | u | n | u | u | u
Cc1ccc2c(c1)N(C(=O)CCC(=O)N1CCN(c3cccc(C)c3C)CC1)CCO2 | u | 14.1µM | x | u | x | u
CC(=O)c1cccc(NC(=O)c2cc3nc(-c4ccc(Br)cc4)cc(C(F)(F)F)n3n2)c1 | n | n | n | 12.6µM | x | u
Cc1cccc(Oc2sc(C(=O)c3ccccc3)c(N)c2C#N)c1 | n | u | 1.6µM | x | u | u
COc1ccc2c(c1)[C@@H](NS(C)(=O)=O)[C@H](C)[C@@H](c1ccccc1)N2C(=O)Nc1ccc(C(F)(F)F)cc1 | n | x | x | x | x | x
Nc1c(Cl)ncnc1N/N=C/c1ccnc2ccccc12 | n | n | n | n | n | n
O=C1Nc2cc(C(=O)NCCCN3CCCC3)ccc2S/C1=C/c1ccccc1F | n | n | x | x | x | x
Cc1ccnc2cc(Cl)c(Cl)cc12 | x | x | x | n | x | n
c1ccc(CN2CCC(Nc3nc(-c4cccs4)nc4ccccc34)CC2)cc1 | u | u | u | x | 12µM | x
Cc1ccc(C(=O)NC(=S)NNC(=O)c2ccccc2O)cc1 | -81 | n | n | n | u | n
CCOc1ccc(NC(=O)Cn2c(=O)n(CCCCC(=O)NCc3ccc4c(c3)OCO4)c(=O)c3ccccc32)cc1 | -76.4 | u | u | u | n | u
COC(=O)C1=C(C(=O)OC)C2CCCC1C1N=NN(c3ccccc3)C21 (stereo unspecified) | n | x | x | x | x | x
Clc1ccc(C2=Nn3c(nnc3-c3cc(-c4ccccc4)n[nH]3)SC2)cc1 | n | u | u | x | u | x
SMILES | HCMV antiviral | FMDV inh | Lassa entry inh | VACV mCherry inh | Marburg entry inh | Vaccinia Venus
CC1=CC(C)(C)N(C(=O)CSc2nnc(C)s2)c2ccc(C)cc21 | n | x | n | n | n | n
O=S(=O)(NCc1ccc(Cl)cc1)c1ccc2[nH]c3c(c2c1)CCCC3 | n | n | n | n | x | n
Cc1ccc(C)c(CNC(=O)c2ccc3c(c2)nc2n3CCCCC2)c1 | n | n | 7.94µM | n | x | n
COc1nc(NCCc2ccc(OC)c(OC)c2)nc(OC)n1 | -99 | n | n | x | n | n
CC1=C(C(=O)N2CCOCC2)C(c2ccc(Br)cc2)NC(=S)N1c1ccccc1 (stereo unspecified) | n | n | n | n | n | n
Cc1ncc2c(c1CNC(=O)/C=C/c1cccs1)CCN(C(=O)c1cc(C(C)C)on1)C2 | x | n | x | n | x | n
Cn1c(SCc2ccc(F)cc2)nc2ccc(C(=O)NCc3ccc(F)cc3)cc21 | -69 | u | x | n | u | n
Cc1ccc(NCc2cccn2-c2nnc(N3CCC(C(=O)NC(C)C)CC3)s2)cc1 | n | n | x | n | n | n
COc1ccc(-c2nc3c(C#N)c[nH]n3c2NC2CCCCC2)cc1 | n | n | n | u | n | u
O=C(Nc1ccc2c(c1)OCCO2)C1CCN(S(=O)(=O)c2cccc3nsnc23)CC1 | n | n | n | n | n | n
CC(=O)Nc1ncc([N+](=O)[O-])s1 | n | x | x | x | x | x
Cc1cc(C)cc(OCC(=O)Nc2nc3c(s2)CC(C(C)(C)C)CC3)c1 (stereo unspecified) | n | n | u | n | n | n
Cc1cccc(C(=O)NC(NCCc2ccccc2)C(Cl)(Cl)Cl)c1 (stereo unspecified) | -71 | u | u | n | u | n
Cc1ccccc1C(=O)N1[C@@H](C(C)C)COc2cc(Br)ccc2S1(=O)=O | n | 40µM | x | n | 10µM | n
CCCCC(=O)NC(c1ccc(OC)c(OC)c1)c1c(O)ccc2ccccc12 (stereo unspecified) | n | n | u | u | n | u
Cn1c(SCc2ccccc2Cl)nc2c([nH]c3ccccc32)c1=O | n | n | n | n | x | n
COc1cc(/C=C(\C#N)c2nc3ccccc3[nH]2)ccc1OCc1ccc(F)cc1 | -78 | n | n | n | u | n
CNc1c(Br)cc(/C=C2\C=Cc3ccccc32)cc1Br | x | x | x | n | x | n
CC(C)C[C@H](N)c1nnc(SCc2ccc(Cl)cc2Cl)o1 | n | n | n | n | u | n
Cc1ccc(S(=O)(=O)Nc2cccc3cccnc23)c([N+](=O)[O-])c1 | -98.1 | u | 10µM | u | u | u
Fc1ccccc1CNC(=S)NC1CCCCC1 | x | n | u | n | u | n
CC(=O)c1cccc(NC(=O)N2CCCCCC2)c1 | n | n | x | x | x | x
CC1=C2C(=COC(C)C2C)C(=O)C(C(=O)O)=C1O (stereo unspecified) | x | n | x | n | x | n
COc1ccc2cc(CN(Cc3ccco3)C(c3nnnn3C3CCCCC3)C(C)C)c(=O)[nH]c2c1 (stereo unspecified) | n | 16µM | n | x | n | n
CN(C)CCC(c1ccccc1)c1ccccn1 (stereo unspecified) | n | n | n | n | u | n
SMILES | HCMV antiviral | FMDV inh | Lassa entry inh | VACV mCherry inh | Marburg entry inh | Vaccinia Venus
Cn1c(SCc2cccc([N+](=O)[O-])c2)nc2ccccc2c1=O | u | 20µM | n | u | u | u
Oc1c(C(c2ccccc2Cl)N2CCCC2)ccc2cccnc12 (stereo unspecified) | n | u | x | u | x | u
Cc1ccc(NC(=O)NC(=S)NC(=O)c2ccccc2)cc1 | n | n | u | u | n | 7.1µM
COc1ccc(-n2c(O)c(/C=C3\C=Nc4ccc(Br)cc43)c(=O)[nH]c2=O)c(OC)c1 | n | 25µM | u | n | u | n
O=C(CS(=O)(=O)c1cccc2nsnc12)N1CCN(c2cccc(C(F)(F)F)c2)CC1 | n | n | n | n | x | n
ClCCN1CCN(c2ccnc3cc(Cl)ccc23)CC1 | n | n | x | x | x | x
Cc1cnc(CNc2nc(-c3ccc(N(C)C)cc3)nc3ccccc23)cn1 | x | n | x | 11µM | x | u
CCc1cccc(NC(=O)CC(c2ccc(OC)cc2)N2Cc3ccccc3C2=O)c1 (stereo unspecified) | n | n | u | n | x | n
